In the supplement of paper PMC10849652:
About 7,900 targets were measured; listed, in parts, are those with a hit and a random draw of the rest. About 0.6% of all pairs of compound and target were hits. Values without a mark were called inactive.

Each target was assayed with Cn1cc(-c2ccc3nnc(C(F)(F)c4ccc5ncccc5c4)n3n2)cn1 (assay: log2 fold change, soluble protein after heating vs DMSO (PISA); higher = thermal stabilisation; K562 cells, 10 uM, 30 min; active = over 0.2 and 3.5 SD of the protein, either way, in both replicates (recomputed)).
How it was run: (§1)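 K562 cells at 2×10^6 cells/mL were treated with 10 μM compound for 30 min. Aliquots were heated for 3 min across 48°C-58°C, pooled, and extracted in PBS with 0.5% NP-40 at 4°C; soluble protein was the supernatant after 21,000xg for 90 min. Soluble protein was quantified by TMTpro 16plex LC-MS/MS with channel sums equalised, and reported as log2 fold change in thermal stability against DMSO controls, with values from duplicates.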

UniProt Q9NX18, sequence (Q9NX18 whole entry, looked up): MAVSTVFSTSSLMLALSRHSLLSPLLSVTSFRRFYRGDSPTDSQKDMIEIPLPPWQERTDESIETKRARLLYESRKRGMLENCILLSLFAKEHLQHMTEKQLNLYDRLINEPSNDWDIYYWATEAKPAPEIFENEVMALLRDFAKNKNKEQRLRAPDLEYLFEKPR
UniProt P63208, sequence (P63208 whole entry, looked up): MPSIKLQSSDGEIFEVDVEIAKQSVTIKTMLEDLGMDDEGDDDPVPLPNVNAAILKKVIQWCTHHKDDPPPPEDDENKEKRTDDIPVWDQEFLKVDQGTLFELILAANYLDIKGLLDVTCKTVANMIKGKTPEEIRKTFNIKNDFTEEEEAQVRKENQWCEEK
UniProt O43818, sequence (O43818 whole entry, looked up): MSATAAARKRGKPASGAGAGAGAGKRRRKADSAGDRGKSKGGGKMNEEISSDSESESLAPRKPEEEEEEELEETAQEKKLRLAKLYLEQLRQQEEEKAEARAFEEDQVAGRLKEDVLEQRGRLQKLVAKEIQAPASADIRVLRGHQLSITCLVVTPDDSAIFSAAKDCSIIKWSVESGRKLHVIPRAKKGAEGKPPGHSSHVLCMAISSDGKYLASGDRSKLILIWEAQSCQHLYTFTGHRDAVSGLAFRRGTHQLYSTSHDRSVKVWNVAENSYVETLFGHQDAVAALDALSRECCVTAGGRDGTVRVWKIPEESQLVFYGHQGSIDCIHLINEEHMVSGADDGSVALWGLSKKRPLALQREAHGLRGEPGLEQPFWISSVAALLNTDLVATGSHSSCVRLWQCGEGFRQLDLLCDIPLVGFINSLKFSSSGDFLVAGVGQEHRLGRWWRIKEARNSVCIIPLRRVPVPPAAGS
UniProt P51148, sequence (P51148 whole entry, looked up): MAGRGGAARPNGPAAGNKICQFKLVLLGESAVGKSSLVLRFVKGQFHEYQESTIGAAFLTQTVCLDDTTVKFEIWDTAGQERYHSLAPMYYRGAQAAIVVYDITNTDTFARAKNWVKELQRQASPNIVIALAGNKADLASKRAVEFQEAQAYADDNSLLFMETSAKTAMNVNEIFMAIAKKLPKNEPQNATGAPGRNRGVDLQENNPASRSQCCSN
UniProt Q9H4A4, sequence (Q9H4A4 whole entry, looked up): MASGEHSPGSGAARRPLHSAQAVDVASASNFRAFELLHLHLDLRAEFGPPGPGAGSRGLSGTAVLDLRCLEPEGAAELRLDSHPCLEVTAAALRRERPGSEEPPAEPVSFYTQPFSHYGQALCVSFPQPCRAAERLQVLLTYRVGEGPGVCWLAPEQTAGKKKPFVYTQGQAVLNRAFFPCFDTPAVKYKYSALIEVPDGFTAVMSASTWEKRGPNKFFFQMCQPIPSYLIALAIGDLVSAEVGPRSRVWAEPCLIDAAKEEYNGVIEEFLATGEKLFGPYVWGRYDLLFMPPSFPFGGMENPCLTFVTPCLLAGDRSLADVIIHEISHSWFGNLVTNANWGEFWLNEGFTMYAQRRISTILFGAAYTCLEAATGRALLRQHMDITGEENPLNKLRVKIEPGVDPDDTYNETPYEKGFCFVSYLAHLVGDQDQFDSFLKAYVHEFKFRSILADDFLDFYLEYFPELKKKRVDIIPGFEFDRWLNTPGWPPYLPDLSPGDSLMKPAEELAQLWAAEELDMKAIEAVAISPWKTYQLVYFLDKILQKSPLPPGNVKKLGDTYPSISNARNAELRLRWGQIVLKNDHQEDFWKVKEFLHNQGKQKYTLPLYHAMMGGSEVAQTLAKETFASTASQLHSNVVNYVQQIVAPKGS
UniProt Q04864, sequence (Q04864 whole entry, looked up): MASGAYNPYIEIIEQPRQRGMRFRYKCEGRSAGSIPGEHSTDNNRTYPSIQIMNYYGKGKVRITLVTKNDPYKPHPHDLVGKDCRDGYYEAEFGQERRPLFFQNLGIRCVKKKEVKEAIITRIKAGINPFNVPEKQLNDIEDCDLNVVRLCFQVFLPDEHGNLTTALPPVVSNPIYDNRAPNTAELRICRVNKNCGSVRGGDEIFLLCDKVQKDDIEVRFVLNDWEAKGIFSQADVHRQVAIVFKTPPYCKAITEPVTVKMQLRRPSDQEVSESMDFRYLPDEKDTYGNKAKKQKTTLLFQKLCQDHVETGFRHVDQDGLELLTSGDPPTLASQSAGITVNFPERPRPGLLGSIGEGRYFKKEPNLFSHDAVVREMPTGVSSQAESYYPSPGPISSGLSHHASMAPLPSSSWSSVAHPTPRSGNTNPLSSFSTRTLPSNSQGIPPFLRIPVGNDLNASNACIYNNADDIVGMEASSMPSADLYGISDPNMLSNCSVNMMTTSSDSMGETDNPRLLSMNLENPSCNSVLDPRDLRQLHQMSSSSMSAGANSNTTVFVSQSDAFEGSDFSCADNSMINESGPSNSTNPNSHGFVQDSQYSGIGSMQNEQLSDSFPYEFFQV
UniProt P11233, sequence (P11233 whole entry, looked up): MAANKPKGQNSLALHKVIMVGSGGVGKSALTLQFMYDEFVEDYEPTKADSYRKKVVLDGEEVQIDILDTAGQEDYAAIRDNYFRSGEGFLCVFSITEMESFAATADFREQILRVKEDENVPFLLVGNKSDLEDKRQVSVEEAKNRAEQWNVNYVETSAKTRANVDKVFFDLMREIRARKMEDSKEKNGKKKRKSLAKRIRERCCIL
UniProt Q14498, sequence (Q14498 whole entry, looked up): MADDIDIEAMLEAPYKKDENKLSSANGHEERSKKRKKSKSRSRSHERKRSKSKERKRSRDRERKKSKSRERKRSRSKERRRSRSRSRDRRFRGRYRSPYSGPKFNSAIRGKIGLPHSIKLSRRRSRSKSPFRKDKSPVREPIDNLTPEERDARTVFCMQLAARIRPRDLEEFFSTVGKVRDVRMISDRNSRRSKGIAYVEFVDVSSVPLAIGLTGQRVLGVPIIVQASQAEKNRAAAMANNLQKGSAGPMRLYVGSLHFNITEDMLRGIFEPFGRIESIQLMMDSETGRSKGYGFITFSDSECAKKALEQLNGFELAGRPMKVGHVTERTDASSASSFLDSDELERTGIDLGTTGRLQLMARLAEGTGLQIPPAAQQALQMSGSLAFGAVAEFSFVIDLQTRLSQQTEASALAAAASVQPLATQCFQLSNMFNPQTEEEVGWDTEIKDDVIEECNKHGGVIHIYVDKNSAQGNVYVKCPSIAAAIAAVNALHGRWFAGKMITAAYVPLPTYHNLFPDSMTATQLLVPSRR
UniProt Q9HB90, sequence (Q9HB90 whole entry, looked up): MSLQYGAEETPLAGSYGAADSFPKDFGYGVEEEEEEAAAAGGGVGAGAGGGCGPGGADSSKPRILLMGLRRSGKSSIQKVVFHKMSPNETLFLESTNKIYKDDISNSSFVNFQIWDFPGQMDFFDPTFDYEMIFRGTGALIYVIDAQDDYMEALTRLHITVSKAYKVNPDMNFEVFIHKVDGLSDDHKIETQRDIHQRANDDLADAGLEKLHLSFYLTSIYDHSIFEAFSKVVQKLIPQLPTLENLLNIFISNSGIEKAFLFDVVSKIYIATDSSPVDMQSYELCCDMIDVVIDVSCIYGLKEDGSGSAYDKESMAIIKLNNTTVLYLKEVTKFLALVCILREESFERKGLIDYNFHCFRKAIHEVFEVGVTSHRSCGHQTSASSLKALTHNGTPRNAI
UniProt P41440, sequence (P41440 whole entry, looked up): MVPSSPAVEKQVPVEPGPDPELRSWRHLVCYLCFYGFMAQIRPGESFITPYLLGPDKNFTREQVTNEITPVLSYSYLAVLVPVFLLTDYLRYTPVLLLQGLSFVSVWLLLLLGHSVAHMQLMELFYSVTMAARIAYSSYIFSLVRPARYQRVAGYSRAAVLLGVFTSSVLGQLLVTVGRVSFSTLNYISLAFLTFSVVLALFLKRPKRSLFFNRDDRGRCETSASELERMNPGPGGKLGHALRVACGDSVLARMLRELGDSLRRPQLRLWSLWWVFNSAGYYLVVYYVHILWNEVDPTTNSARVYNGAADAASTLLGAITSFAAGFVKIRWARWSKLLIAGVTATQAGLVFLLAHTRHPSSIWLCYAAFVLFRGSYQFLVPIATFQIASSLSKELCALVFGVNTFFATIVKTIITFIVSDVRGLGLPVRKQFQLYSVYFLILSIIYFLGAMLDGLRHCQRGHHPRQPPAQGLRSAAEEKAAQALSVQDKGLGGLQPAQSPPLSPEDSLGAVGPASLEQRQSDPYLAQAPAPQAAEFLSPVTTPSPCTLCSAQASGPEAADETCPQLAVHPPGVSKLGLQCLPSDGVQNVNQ
UniProt Q96I25, sequence (Q96I25 whole entry, looked up): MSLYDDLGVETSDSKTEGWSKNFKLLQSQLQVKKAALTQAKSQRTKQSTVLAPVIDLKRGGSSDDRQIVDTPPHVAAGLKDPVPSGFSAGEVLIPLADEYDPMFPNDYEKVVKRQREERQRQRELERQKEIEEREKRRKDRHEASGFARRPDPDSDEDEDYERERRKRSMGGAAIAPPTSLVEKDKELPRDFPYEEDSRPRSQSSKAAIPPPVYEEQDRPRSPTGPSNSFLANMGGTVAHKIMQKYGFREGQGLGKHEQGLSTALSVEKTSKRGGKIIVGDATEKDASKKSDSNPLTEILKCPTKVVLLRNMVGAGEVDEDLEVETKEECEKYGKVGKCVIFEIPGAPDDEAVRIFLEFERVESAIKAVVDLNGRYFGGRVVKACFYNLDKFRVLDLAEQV
UniProt Q15382, sequence (Q15382 whole entry, looked up): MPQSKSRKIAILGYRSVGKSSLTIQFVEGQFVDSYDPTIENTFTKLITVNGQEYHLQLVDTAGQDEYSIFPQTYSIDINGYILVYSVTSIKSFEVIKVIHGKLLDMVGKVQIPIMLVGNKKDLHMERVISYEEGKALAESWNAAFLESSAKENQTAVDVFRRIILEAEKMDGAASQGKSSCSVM
UniProt O95059, sequence (O95059 whole entry, looked up): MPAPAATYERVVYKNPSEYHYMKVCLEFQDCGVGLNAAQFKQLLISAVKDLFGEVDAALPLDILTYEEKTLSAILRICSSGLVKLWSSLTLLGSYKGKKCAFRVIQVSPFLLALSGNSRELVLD
UniProt Q99643, sequence (Q99643 whole entry, looked up): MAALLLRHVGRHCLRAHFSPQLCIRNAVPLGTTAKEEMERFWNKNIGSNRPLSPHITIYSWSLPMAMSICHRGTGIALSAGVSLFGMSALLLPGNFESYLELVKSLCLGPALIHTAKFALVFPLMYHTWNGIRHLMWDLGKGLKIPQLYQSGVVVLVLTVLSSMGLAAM

**Q.** For REL (UniProt Q04864), which log2 fold change is on record?
**A.** 0.059

**Q.** RAB5C isoform 2 (UniProt P51148) was tested. Which log2 fold change did it give?
**A.** -0.027

**Q.** How did the log2 fold change turn out when RPS27A (UniProt P62979) was run?
**A.** 0

**Q.** With SKP1 (UniProt P63208) as the target, how does the log2 fold change read?
**A.** -0.017

**Q.** For RRP9 (UniProt O43818), which log2 fold change is on record?
**A.** -0.102

**Q.** How did the log2 fold change turn out when RALA (UniProt P11233) was run?
**A.** 0.043

**Q.** Which log2 fold change does the source give for SDHAF2 (UniProt Q9NX18) here?
**A.** 0.017

**Q.** How did the log2 fold change turn out when RBM39 (UniProt Q14498) was run?
**A.** -0.012

**Q.** With RNPEP (UniProt Q9H4A4) as the target, how does the log2 fold change read?
**A.** 0.043

The targets below were run with Cn1cncc1[C@@](N)(c1ccc(Cl)cc1)c1ccc2c(c1)c(-c1cccc(Cl)c1)cc(=O)n2C [tipifarnib] in the same assay as above.
How it was run: as §1

**Q.** How did the log2 fold change turn out when SLBP (UniProt Q14493) was run?
**A.** 0

**Q.** RDH10 (UniProt Q8IZV5) was tested. Which log2 fold change did it give?
**A.** 0.028

**Q.** How did the log2 fold change turn out when SAFB2 (UniProt Q14151) was run?
**A.** 0.085

**Q.** How did the log2 fold change turn out when SEC23A (UniProt Q15436) was run?
**A.** -0.013

**Q.** SCG3 (UniProt Q8WXD2) was tested. Which log2 fold change did it give?
**A.** 0.044

**Q.** Which log2 fold change does the source give for RUFY1 (UniProt Q96T51) here?
**A.** -0.062

**Q.** With SLC19A1 (UniProt P41440) as the target, how does the log2 fold change read?
**A.** 0.051

**Q.** Which log2 fold change does the source give for SFXN5 (UniProt Q8TD22) here?
**A.** 0.022

**Q.** RAC3 (UniProt P60763) was tested. Which log2 fold change did it give?
**A.** 0.03

**Q.** For RPRD1B (UniProt Q9NQG5), which log2 fold change is on record?
**A.** -0.039

**Q.** How did the log2 fold change turn out when SDHC (UniProt Q99643) was run?
**A.** 0.211

**Q.** With RRAGC (UniProt Q9HB90) as the target, how does the log2 fold change read?
**A.** -0.027

**Q.** How did the log2 fold change turn out when RPS19 (UniProt P39019) was run?
**A.** 0.055

**Q.** Which log2 fold change does the source give for RHEB (UniProt Q15382) here?
**A.** -0.042

**Q.** For RBM17 (UniProt Q96I25), which log2 fold change is on record?
**A.** -0.042

**Q.** For SIRT2 (UniProt Q8IXJ6), which log2 fold change is on record?
**A.** 0.027

**Q.** For RBM12 (UniProt Q9NTZ6), which log2 fold change is on record?
**A.** -0.061

**Q.** SASH1 (UniProt O94885) was tested. Which log2 fold change did it give?
**A.** 0.025

**Q.** How did the log2 fold change turn out when RPS20 isoform 2 (UniProt P60866) was run?
**A.** 0.094

**Q.** For RPP14 (UniProt O95059), which log2 fold change is on record?
**A.** 0.003

**Q.** How did the log2 fold change turn out when RBM25 (UniProt P49756) was run?
**A.** 0.068

**Q.** With RCOR1 (UniProt Q9UKL0) as the target, how does the log2 fold change read?
**A.** -0.087

**Q.** How did the log2 fold change turn out when RPS12 (UniProt P25398) was run?
**A.** 0.049

**Q.** Which log2 fold change does the source give for RAB9A (UniProt P51151) here?
**A.** 0.001

**Q.** With REL (UniProt Q04864) as the target, how does the log2 fold change read?
**A.** -0.011

**Q.** For RAB5C isoform 2 (UniProt P51148), which log2 fold change is on record?
**A.** 0.006

**Q.** RPS27A (UniProt P62979) was tested. Which log2 fold change did it give?
**A.** 0.079

**Q.** With SKP1 (UniProt P63208) as the target, how does the log2 fold change read?
**A.** -0.06

**Q.** Which log2 fold change does the source give for RRP9 (UniProt O43818) here?
**A.** 0.074

**Q.** How did the log2 fold change turn out when RALA (UniProt P11233) was run?
**A.** -0.06

**Q.** Which log2 fold change does the source give for SDHAF2 (UniProt Q9NX18) here?
**A.** 0.007

**Q.** How did the log2 fold change turn out when RBM39 (UniProt Q14498) was run?
**A.** -0.03

**Q.** For RNPEP (UniProt Q9H4A4), which log2 fold change is on record?
**A.** -0.116

The targets below were run with FC(F)(F)c1ccc(/C=C/c2nc(COc3ccc(CCCCn4ccnn4)cc3)co2)cc1 [mubritinib] in the same assay as above.
How it was run: as §1

**Q.** How did the log2 fold change turn out when SLBP (UniProt Q14493) was run?
**A.** -0.023

**Q.** How did the log2 fold change turn out when RDH10 (UniProt Q8IZV5) was run?
**A.** 0.106

**Q.** How did the log2 fold change turn out when SAFB2 (UniProt Q14151) was run?
**A.** -0.077

**Q.** How did the log2 fold change turn out when SEC23A (UniProt Q15436) was run?
**A.** -0.002

**Q.** Which log2 fold change does the source give for SCG3 (UniProt Q8WXD2) here?
**A.** -0.01

**Q.** For RUFY1 (UniProt Q96T51), which log2 fold change is on record?
**A.** -0.001

**Q.** With SLC19A1 (UniProt P41440) as the target, how does the log2 fold change read?
**A.** 0.074

**Q.** Which log2 fold change does the source give for SFXN5 (UniProt Q8TD22) here?
**A.** 0.041

**Q.** How did the log2 fold change turn out when RAC3 (UniProt P60763) was run?
**A.** -0.008

**Q.** How did the log2 fold change turn out when RPRD1B (UniProt Q9NQG5) was run?
**A.** 0.032

**Q.** SDHC (UniProt Q99643) was tested. Which log2 fold change did it give?
**A.** 0.02

**Q.** RRAGC (UniProt Q9HB90) was tested. Which log2 fold change did it give?
**A.** 0.031

**Q.** RPS19 (UniProt P39019) was tested. Which log2 fold change did it give?
**A.** -0.037

**Q.** Which log2 fold change does the source give for RHEB (UniProt Q15382) here?
**A.** 0.004

**Q.** How did the log2 fold change turn out when RBM17 (UniProt Q96I25) was run?
**A.** -0.148

**Q.** For SIRT2 (UniProt Q8IXJ6), which log2 fold change is on record?
**A.** 0.067

**Q.** Which log2 fold change does the source give for RBM12 (UniProt Q9NTZ6) here?
**A.** 0.032

**Q.** SASH1 (UniProt O94885) was tested. Which log2 fold change did it give?
**A.** 0.032

**Q.** With RPS20 isoform 2 (UniProt P60866) as the target, how does the log2 fold change read?
**A.** -0.059

**Q.** Which log2 fold change does the source give for RPP14 (UniProt O95059) here?
**A.** -0.084

**Q.** Which log2 fold change does the source give for RBM25 (UniProt P49756) here?
**A.** 0.049

**Q.** How did the log2 fold change turn out when RCOR1 (UniProt Q9UKL0) was run?
**A.** 0.07

**Q.** Which log2 fold change does the source give for RPS12 (UniProt P25398) here?
**A.** -0.08

**Q.** With RAB9A (UniProt P51151) as the target, how does the log2 fold change read?
**A.** 0.002

**Q.** For REL (UniProt Q04864), which log2 fold change is on record?
**A.** 0.034

**Q.** RAB5C isoform 2 (UniProt P51148) was tested. Which log2 fold change did it give?
**A.** 0.031

**Q.** For RPS27A (UniProt P62979), which log2 fold change is on record?
**A.** -0.121

**Q.** How did the log2 fold change turn out when SKP1 (UniProt P63208) was run?
**A.** -0.001

**Q.** Which log2 fold change does the source give for RRP9 (UniProt O43818) here?
**A.** -0.046

**Q.** For RALA (UniProt P11233), which log2 fold change is on record?
**A.** 0.015

**Q.** Which log2 fold change does the source give for SDHAF2 (UniProt Q9NX18) here?
**A.** 0.058

**Q.** With RBM39 (UniProt Q14498) as the target, how does the log2 fold change read?
**A.** -0.043

**Q.** For RNPEP (UniProt Q9H4A4), which log2 fold change is on record?
**A.** 0.051
